Experimental data taken from PubChem BioAssay (NCATS).
Results filed as inconclusive are left out. Calls of active or inactive are those of the source. Unless noted, calls follow the shape of the full dose curve.

How the values were obtained:
[1] = Primary qHTS for inhibitors of nuclear receptor binding SET domain protein 2 (NSD2) in an isogenic RCH-ACV NSD2 p.E1099K mutant (9B) (AID 1645876; active = well fitted inhibition curve with a large enough effect; also: nearly all actives have a fitted effect of over 70% in size)
[2] = qHTS drug screen for cell cycle checkpoint inhibitors in PARPi-resistant BRCA-mutant ovarian cancer cell lines. (AID 1963452); conditions: PEO1/OlaR viability, CellTiter-Glo luminescence, 96 h; for Z-AUC: stronger effect = lower value
Method in brief: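 PEO1, PEO4 and PEO1/OlaR ovarian cancer cells, 600 per well, exposed 96 h at 37C to a dilution series. Viability read by CellTiter-Glo luminescence, normalized to DMSO and empty wells; activity summarized as Z-AUC.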
Potency is read from the fitted curve at half-maximal effect.

Structure (SMILES) | Potency [1] | Potency [2] | Z-AUC ([2]; PEO1 parental Z-AUC) | Z-AUC ([2]; PEO4 Z-AUC) | Z-AUC [2]
CC1(C)CC[C@]2(NC(=O)C(C)(F)F)CC[C@]3(C)[C@H](C(=O)C=C4[C@@]5(C)C=C(C#N)C(=O)C(C)(C)[C@@H]5CC[C@]43C)[C@@H]2C1 | 9.34 µM (active) | 1.38 µM (active) | -1.7 | -2.21 | –
COC(=O)[C@]12CCC(C)(C)C[C@H]1[C@H]1C(=O)C=C3[C@@]4(C)C=C(C#N)C(=O)C(C)(C)[C@@H]4CC[C@@]3(C)[C@]1(C)CC2 | 8.33 µM (active) | – | -0.983 | -1.45 | 0.111 (inactive)
